# An excerpt weighted towards active compounds, which were near 1.6% of everything screened.
# Pyk2 oligo antag = antagonists of human Pyk2 oligomerization; Q14289; Q293 cells, Pyk2 FERM NanoBiT luminescence; hits give low values; z-score (the deposit names both 25 µM and 10 µM); 0.83% of 99,000 active; AID 1347419;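 active means Z-score of -3 or lower, scaled per plate to the spread of control and sample wells; inactive means z-score above -3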;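 further: negative z-score means lost luminescence so less FERM oligomerization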
# sEH inhibitor = blocks human soluble epoxide hydrolase activity; P34913; recombinant human sEH enzymatic activity assay; inhibition, % at 2 µM; 0.34% of 91,000 active; in the data active means inhibition above about 80%
# PLK1 kinase inh = inhibitors of human PLK1 kinase | P53350 | recombinant PLK1 kinase, TR-FRET peptide phosphorylation | inhibition, % at 10 µM | 0.53% of 97,000 active;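 active means inhibition of 50% or more in the single-concentration screen; inactive means inhibition below 50%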;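 further: 0% = DMSO max control and 100% = H-89 dihydrochloride min control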
# Target sequence (P53350 whole entry, looked up): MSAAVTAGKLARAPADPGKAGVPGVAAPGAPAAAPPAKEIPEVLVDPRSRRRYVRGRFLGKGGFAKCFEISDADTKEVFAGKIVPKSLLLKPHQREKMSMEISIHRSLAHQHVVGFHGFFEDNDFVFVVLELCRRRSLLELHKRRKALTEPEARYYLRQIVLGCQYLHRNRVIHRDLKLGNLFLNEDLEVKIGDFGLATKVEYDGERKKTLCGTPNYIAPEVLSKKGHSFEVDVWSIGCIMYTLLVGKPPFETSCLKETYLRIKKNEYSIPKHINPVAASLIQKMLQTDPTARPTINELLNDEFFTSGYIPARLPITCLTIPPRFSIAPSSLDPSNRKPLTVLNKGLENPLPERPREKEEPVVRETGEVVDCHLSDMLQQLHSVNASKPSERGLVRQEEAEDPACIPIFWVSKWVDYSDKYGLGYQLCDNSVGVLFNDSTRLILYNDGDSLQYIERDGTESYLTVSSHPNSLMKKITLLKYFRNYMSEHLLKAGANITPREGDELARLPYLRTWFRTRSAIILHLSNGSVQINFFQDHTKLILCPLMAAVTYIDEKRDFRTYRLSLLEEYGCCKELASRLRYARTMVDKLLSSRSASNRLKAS
# sEH activator = soluble epoxide hydrolase (human) activation. purified human sEH enzymatic activity, activator screen. activation, % at 2 µM. 0.04% of 91,000 active; in the data active means activation above about 37%
# Plk1 PBD FP = Plk1 (human) PBD binding inhibition; inhibition, %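 (tested at about 20 µM)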; P53350; 0.13% of 97,000 active; Plk1 PBD phosphopeptide binding, fluorescence polarization; AID 693; in the data active means inhibition above about 34%, passing the limit was not always enough
# PLK1 confirm = confirmation of human PLK1 kinase inhibitors; inhibition, % at 10 µM; recombinant PLK1 kinase, TR-FRET peptide phosphorylation; AID 744; 20% of 210 active; shares compounds with PLK1 kinase inh;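 active means inhibition at or above 50% in each of two repeat confirmation tests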;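 further: 0% = DMSO max control and 100% = H-89 kinase-blocked min control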
# Plk1 interf = counter-screen for Plk1 inhibitors: compound assay interference | shares compounds with PLK1 kinase inh | Plk1 TR-FRET assay interference, compound added post-reaction | inhibition (interference), % at 10 µM | 210 tested, under 10 active | AID 756;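 active means both duplicate runs show 50% or greater inhibition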;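 further: 0% = DMSO max control and 100% = H-89 min control inhibited reaction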
# Active calls of the source: *; · = not tested or not shown.
SMILES,Pyk2 oligo antag,sEH inhibitor,PLK1 kinase inh,sEH activator,Plk1 PBD FP,PLK1 confirm,Plk1 interf
COCCn1c(SCC(=O)Nc2cc(C)on2)nnc1-c1c[nH]c2ccccc12,·,·,71*,·,-2,0,-51
COc1ccc(C2CC(c3ccc(Br)cc3)Nc3nc(N)nn32)cc1 (stereo unspecified),-0.77,-4,-2,5,-6,·,·
Cc1nn2c(=O)cc(CSc3nc4ccccc4[nH]3)nc2s1,·,·,74*,·,-20,-13,-60
COc1ccc(Nc2ncnc3c2cnn3Cc2ccccc2)cc1,-2.8,24,2,-24,-15,·,·
COc1ccc(NC2CC(=O)N(C(C)C)C2=O)cc1 (stereo unspecified),0.67,11,54*,-6,10,·,·
O=C(CN1CCCCC1)Nc1cccc(-n2cnnn2)c1,0.25,-6,-8,6,7,·,·
CN(C)c1ccc(-c2ccccc2)nn1,0.99,15,-11,-14,9,·,·
CN(C(=O)CSc1nc(-c2ccccc2)cn1N)C(c1ccccc1)c1ccccc1,-2,16,-2,-14,3,·,·
COCC(C)NC(=O)CSc1nc(-c2ccccc2)c(-c2ccccc2)o1 (stereo unspecified),-2,2,0,-4,-24,·,·
OC(CN1C2=NCCCN2c2ccccc21)c1ccc(Cl)cc1 (stereo unspecified),·,·,80*,·,-14,-3,-54
CCc1nc2n[nH]c(N)c2c2c1CSC(C)(C)C2,0.83,-4,77*,4,16,72*,-53
c1ccc(COc2ccc(Nc3ncnc4nc[nH]c34)cc2)cc1,·,7,72*,-8,-19,44,-52
CC(=O)NC(c1cccc([N+](=O)[O-])c1)c1c(OC(C)=O)ccc2ccccc12 (stereo unspecified),-1.9,6,-12,-5,-9,·,·
COc1cc(-c2nnc(SCc3cc(=O)oc4cc(O)c(O)cc34)o2)cc(OC)c1OC,-0.36,0,77*,1,2,26,1
CCOC(=O)C1=C(C)NC(C)=C(C(=O)OCC)C1C(=O)O,0.32,9,-3,-8,-3,·,·
COCCn1c(SCc2cccnc2)nnc1-c1c[nH]c2ccccc12,·,·,75*,·,-21,-9,-47
CCn1c(SCc2cccnc2)nnc1-c1c[nH]c2ccccc12,·,·,67*,·,-12,·,·
Cc1c(NC(=O)c2nn(C)c(=O)c3ccccc23)c(=O)n(-c2ccccc2)n1C,0.05,-12,-16,14,-12,·,·
O=C(Nc1ncc2c(n1)-c1ccccc1CC2)c1ccc(Cl)cc1,0.71,-6,123*,9,-10,12,-46
COc1ccc(O)c(-c2cc(-c3cccs3)[nH]n2)c1,-1.1,8,-2,-9,1,·,·
CC1Cc2ccccc2N1C(=O)c1cnc2sccn2c1=O (stereo unspecified),·,4,-4,-1,-18,·,·
CCOC(=O)C1CCN(C(=O)CSCc2nc(-c3ccc(OCC)cc3)oc2C)CC1,0.85,·,·,·,·,·,·
CCOC(=O)C1=C(c2ccccc2)N=C2SCC(=O)N2C1c1ccc2c(c1)OCO2 (stereo unspecified),0.04,4,1,-4,9,·,·
OC1(c2ccc(F)cc2)CCN(Cc2nnnn2Cc2cccs2)CC1,-1.2,-3,-7,1,-42,·,·
CC(=O)N1CCN(c2ccccc2NC(=O)COc2ccc(Cl)cc2Cl)CC1,-2.5,20,-11,-16,-2,·,·
SMILES,Pyk2 oligo antag,sEH inhibitor,PLK1 kinase inh,sEH activator,Plk1 PBD FP,PLK1 confirm,Plk1 interf
N#Cc1c(NC(=O)CSc2ncnc3sccc23)oc(-c2ccco2)c1-c1ccco1,0.12,4,77*,-5,-4,-9,-53
Cc1ccc(CNC(=O)CN(Cc2ccccc2)S(C)(=O)=O)cc1,1,-2,-9,6,15,·,·
Cc1cccc(Nc2ncnc3nc[nH]c23)c1,·,-3,76*,3,9,81*,-48
Cc1cccc(C)c1NC(=O)CSc1nnc(Cn2nnc(-c3ccccc3)n2)n1-c1ccccc1,-0.28,1,-13,-1,-3,·,·
CC(=O)C1=C(O)C(=O)N(CCCn2ccnc2)C1c1ccc(C)cc1 (stereo unspecified),0.65,6,-8,-6,-4,·,·
COc1ccc2c(c1OC)C(=O)N1N=C(c3ccc(Cl)cc3)CC21 (stereo unspecified),-0.45,·,·,·,·,·,·
CC1Cc2ccccc2N1C(=O)c1cnc2n(c1=O)CCS2 (stereo unspecified),·,·,70*,·,8,-9,-53
CCOC(=O)/C(=C\Nc1ccc(OC(F)(F)F)cc1)Sc1ncc(C(F)(F)F)cc1Cl,-0.55,-3,-7,3,-6,·,·
Nc1ncnc(Nc2ccccc2C(F)(F)F)n1,0.46,0,72*,3,-6,70*,-43
CS(=O)(=O)N(CC(=O)NCc1ccc2c(c1)OCO2)Cc1ccccc1,0.07,2,-6,-3,2,·,·
CC1CCN(CC(O)COc2cccc(F)c2)CC1 (stereo unspecified),·,·,74*,·,7,-2,-55
CCOC(=O)c1[nH]c(C)c(C(=O)NCCN2CCOCC2)c1C,·,·,74*,·,-21,-10,-52
CCOC(=O)c1cc2c(s1)-c1c(C)cccc1OC2,·,-26,-13,24,-3,·,·
CCOC(=O)C1=C(C)NC(C)=C(C(=O)OCC)C1c1sccc1C,-3.3*,17,-14,-16,-6,·,·
O=C1NCCc2cc3c(cc21)OCO3,0.42,-2,-8,3,-15,·,·
Cc1nc2c([nH]1)C1(CCN(Cc3ccccc3)CC1)C(C#N)=C(N)O2,-0.12,-21,70*,25,1,72*,-56
CCCC1=C(C(=O)OCC)C(c2cc(Cl)cc(OC)c2OCC(=O)OCC)NC(=O)N1 (stereo unspecified),-3.1*,2,-10,-6,8,·,·
Cc1ccccc1C1CC(c2ccc(F)cc2)Nc2nc(N)nn21 (stereo unspecified),·,-7,70*,6,15,·,·
O=C(C/C=N/OCc1c(Cl)cccc1Cl)c1ccc(Cl)cc1,1.6,-7,-10,7,20,·,·
CN(C)c1ccc(N2CN=C3SCC(=O)N3C2)cc1,-0.79,-12,5,15,-15,·,·
N#CC1=C(N)SC(N)=C(C#N)C1CCC1CCCCC1,·,4,-20,-6,-1,·,·
CCOC(=O)c1ccccc1NC(=O)CSc1nc(N)cc(N)n1,-0.07,2,-4,-2,1,·,·
O=C(CCN1CCN(c2ccc(Cl)cc2)CC1)Nc1ccccc1F,0.34,3,-6,-3,30,·,·
Nc1[nH]ncc1C(=O)Nc1cccc(C(F)(F)F)c1,0.11,-2,78*,2,0,75*,-54
COC(=O)CSc1nc2cc(OC)ccc2cc1C#N,1.2,-4,87*,3,-5,-8,-53
CC1CCN(CC(O)COc2ccc(F)cc2)CC1 (stereo unspecified),·,·,75*,·,0,-8,-58
NC1=CC(=O)c2cccc3cccc1c23,·,0,78*,2,17,21,-17
N#CCCS(=O)(=O)c1nnnn1-c1ccccc1,·,10,-7,-10,0,·,·

# Assay outcomes from PubChem.
